How the values were obtained:
Details in all cases: concentration: 1 μM, replicates: in singlicate; n = 1
[1] = tested on: HIPK3
[2] = tested on: HIPK4
[3] = tested on: HPK1
[4] = tested on: HUNK
[5] = tested on: ICK
[6] = tested on: IGF1R
[7] = tested on: T1, IKK-alpha
T1 construct: gene CHUK

[8] = tested on: T2, IKK-beta
T2 construct: gene IKBKB

[9] = tested on: T3, IKK-epsilon
T3 construct: gene IKBKE

[10] = tested on: INSRR
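Further: KINOMEscan kinase panel screen.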

Row | Compound | %Inh [1] | %Inh [2] | %Inh [3] | %Inh [4] | %Inh [5] | %Inh [6] | %Inh [7] | %Inh [8] | %Inh [9] | %Inh [10]
1 | CCC(=O)c1c(-c2ccccc2)c2cc(Cl)ccc2c(=O)n1Cc1cc(C(=O)NC2CC2)n(C)n1 | 2% | 1% | 0% | 0% | 4% | 0% | 5% | 10% | 0% | 0%
2 | COc1cccc(C2=C(N(C)c3ccccc3)C(=O)NC2=O)c1 [SB-334865] | 25% | 0% | 53% | 9% | 0% | 12% | 0% | 14% | 3% | 0%
3 | CCCC(=O)Nc1n[nH]c2ncc(-c3cccc4ccccc34)cc12 [SB-642057] | 11% | 26% | 31% | 30% | 45% | 16% | 9% | 30% | 27% | 0%
4 | COc1ccc(-c2cc3c(C)nc(N)nc3n([C@H]3CC[C@H](O)CC3)c2=O)cn1 | 0% | 0% | 0% | 0% | 0% | 0% | 0% | 0% | 0% | 0%
5 | O=C(NCCNc1ccnc(Nc2ccc(F)cc2)n1)Nc1ccc2c(c1)OCO2 [GSK1379882] | 9% | 0% | 37% | 1% | 0% | 0% | 3% | 7% | 14% | 0%
6 | FC(F)(F)c1ccc(-c2ncn(CCCN3CCOCC3)c2-c2ccncc2)cc1 [SB-217780] | 7% | 0% | 1% | 0% | 64% | 0% | 1% | 0% | 8% | 0%
7 | CCC(=O)c1c(-c2ccccc2)c2cc(Cl)ccc2c(=O)n1Cc1cc(S(C)(=O)=O)n(CC(F)F)n1 | 0% | 0% | 0% | 3% | 0% | 10% | 0% | 0% | 0% | 0%
8 | COC(=O)c1c(-c2ccccc2)c2cc(C)ccc2c(=O)n1Cc1ccccc1 | 0% | 0% | 0% | 0% | 0% | 5% | 0% | 0% | 0% | 1%
